Molecules are shown by their SMILES. This is part of a sample that, as a whole, favours compounds with a hit. Of some 79,000 tested, about 15% had one in any assay. Unmarked numbers belong to inactive results. The source made the active and inactive calls. Cut-off read from the data, not from the text of the source: active = growth inhibition above about 70%; inactive = the rest.

One experiment is described as follows: NCI Yeast Anticancer Drug Screen. Data for the rad18 strain (AID 177). The conditions noted are these: S. cerevisiae rad18 mutant growth inhibition; at 33.0 µM; active compounds read high. The gist of the method:
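Compounds are applied to a repair-deficient yeast strain, and growth is compared with that of vehicle-treated cultures to give percent inhibition.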
Turning to `Cc1ccc2c(c1)C1(SC(C)C(=O)N1c1ccc(Cl)cc1)C(=O)N2` (centres undefined), the growth inhibition was 97% (active).
The same measure, in the same setting: under `COc1cc(CSc2ccc(O)cc2)cc(O)c1O` stands -10%; under `Cc1ccc2c3ccc4c(c3n(C)c2c1)C(=O)C=CC4=O`, 39%; under `O=C(Nc1ccc(Cl)cc1)Nc1nnc2nc(C(C(=O)c3cccc([N+](=O)[O-])c3Cl)c3nc4nnc(NC(=O)Nc5ccc(Cl)cc5)n4[nH]c3=O)c(=O)[nH]n12`, -2%.
The same measure, in the same setting: the value for `O=C(O)C1CC(c2ccccc2)=NN1c1ccccc1` (centres undefined) was 26%; that for `CCCCc1ccc(-n2c(C)c(COC(=O)NC)c(COC(=O)NC)c2C)cc1` was 95% (active).
Still for that read-out and setting: the value for `CCC(=O)c1cc(C(=O)C(=S)SC)cc(C(=O)C(=S)SC)c1` was 98% (active).
Take `CCn1c(O)c(C=Nc2ccccc2)s/c1=N/Nc1nc(-c2ccccc2)cs1`: the growth inhibition is 9%.
Same read-out and setting: the value for `Cc1nc2ccccc2nc1NNc1ccccc1` was 30%.

Still in this experiment, the particulars now being: S. cerevisiae rad18 mutant growth inhibition; at 100.0 µM; active compounds read high.
As for `O=[N+]([O-])c1cc[n+]([O-])cc1`, the growth inhibition was 98% (active).
On the same count and under the same terms, under `COC(=O)CC1(O)C(/C=C/c2ccccc2)C(C(=O)OC)C(=O)C(C(=O)OC)C1C(=O)OC` (centres undefined) stands 4%; under `CC(C)(C)c1ccc(NS(=O)(=O)c2ccc(N)cc2)cc1`, 54%.
Same read-out and setting: the value for `CCN(CC)CCNc1ccc([N+](=O)[O-])c2nc3ccccc3c(N)c12` was -4%; that for `CCCCN(CCCC)C(=O)/C=C/c1ccccc1` was 61%; that for `O=c1[nH]c(-c2ccccc2)nc2c1sc1nc3ccccc3n12` was -38%.
The same measure, in the same setting: under `Cc1ccc(S/C(=C\C(=O)O)c2ccccc2)cc1` stands 50%; under `Cc1cc(S(=O)(=O)Nc2nnc3cnc4ccccc4n23)c(S)cc1Cl`, 48%; under `O=C(/C=C/c1cc(Cl)cc(Cl)c1O)c1cccc(O)c1`, 98% (active).
Turning to `NC1CCCCC1N.Nc1c(N=Nc2ccc(-c3ccc(N=Nc4cc(S(=O)(=O)[O-])c5ccccc5c4N)cc3)cc2)cc(S(=O)(=O)[O-])c2ccccc12.[OH3+].[OH3+].[Pt+4]`, the growth inhibition was 71% (active).
The same measure, in the same setting: under `COC(=O)CCC(NC(=S)N/N=C(\C)c1ccccn1)C(=O)OC` (centres undefined) stands 91% (active); under `COc1cc(C2SCC(=O)N2c2ccc(-c3ccc(-n4c(-c5ccccc5)nc5ccccc5c4=O)cc3)cc2)ccc1O` (centres undefined), 7%.
`Cc1c(C(C)C)cc(OCCO)cc1C(C)C`: the growth inhibition was 65%.
Take `C=C(Cl)COC(=O)Nc1cccc(Cl)c1`: the growth inhibition was 94% (active).
For `COc1c(O)c(C=O)c(Br)c(C=O)c1O`, the growth inhibition is 90% (active).
Still for that read-out and setting: the value for `O=[N+]([O-])c1cc(Cl)cnc1Br` was 87% (active); that for `Cc1ccc2c(c1)C1(SC(C)C(=O)N1c1ccc(Cl)cc1)C(=O)N2` (centres undefined) was 98% (active); that for `COc1cc(CSc2ccc(O)cc2)cc(O)c1O` was 10%.
The same measure, in the same setting: under `Cc1ccc2c3ccc4c(c3n(C)c2c1)C(=O)C=CC4=O` stands 82% (active); under `O=C(Nc1ccc(Cl)cc1)Nc1nnc2nc(C(C(=O)c3cccc([N+](=O)[O-])c3Cl)c3nc4nnc(NC(=O)Nc5ccc(Cl)cc5)n4[nH]c3=O)c(=O)[nH]n12`, 45%; under `O=C(O)C1CC(c2ccccc2)=NN1c1ccccc1` (centres undefined), 96% (active).
Regarding `CCCCc1ccc(-n2c(C)c(COC(=O)NC)c(COC(=O)NC)c2C)cc1`, the growth inhibition was 77% (active).
For the compound `CCC(=O)c1cc(C(=O)C(=S)SC)cc(C(=O)C(=S)SC)c1`, the growth inhibition is 94% (active).
Still for that read-out and setting: under `CCn1c(O)c(C=Nc2ccccc2)s/c1=N/Nc1nc(-c2ccccc2)cs1` stands -12%; under `Cc1nc2ccccc2nc1NNc1ccccc1`, 58%.

The record behind these values is PubChem BioAssay (NCI).
